Source: PubChem BioAssay (NCI)
This is part of a sample that, as a whole, favours compounds with a hit. Of some 83,000 tested, about 20% had one in any assay.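 Single-dose data. Exposure time 48 hours. Values below 10 considered active.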 Activity calls are given as the source filed them.

How the values were obtained:
Test in all cases: NCI-60 one-dose screen, 48 h (100 = growth as untreated, 0 = no growth, -100 = all killed)
Conditions in all cases: 10 µM unless noted
[1] = test system: NCI-H23 lung
[2] = test system: NCI-H226 lung
[3] = test system: NCI-H322M lung
[4] = test system: HOP-62 NSCLC
[5] = test system: NCI-H460 lung
[6] = test system: HOP-92 NSCLC
[7] = test system: NCI-H522 lung
[8] = test system: A549/ATCC NSCLC
[9] = test system: 786-0 renal
[10] = test system: COLO 205 colon
[11] = test system: DU-145 prostate
[12] = test system: K-562 leukemia
[13] = test system: MALME-3M melanoma
[14] = test system: MDA-MB-231 breast
[15] = test system: RXF 393 renal
[16] = test system: SF-268 CNS
[17] = test system: SF-295 CNS
[18] = test system: SF-539 CNS
[19] = test system: UACC-257 melanoma
[20] = test system: M14 melanoma

Measured: growth

COc1ccc(-c2nn(-c3ccc(NC(=O)c4cc(Cl)cc(Cl)c4)cc3)cc2-c2ccncc2)cc1Cl
inactive: [1] 83.7% | [2] 98.4% | [3] 88.6% | [4] 59.9% | [5] 38.3% | [6] 84.6% | [7] 87.6% | [8] 53.1% | [10] 46.9% | [11] 76.6% | [12] 12% | [13] 89.9% | [14] 25.1% | [16] 63.5% | [18] 47.8% | [19] 85% | [20] 42.9%
active: [9] 3.68% | [15] -66.8% | [17] -28.5%

COc1cc([C@@H]2c3cc4c(cc3C(OC3O[C@@H]5COC(C)O[C@H]5[C@H](O)[C@H]3O)C3COC(=O)[C@@H]32)OCO4)cc(OC)c1O (stereo not given in full)
inactive: [1] 14.3% | [2] 33.1% | [3] 115% | [6] 63.5% | [7] 24.3% | [8] 29.7% | [10] 60.6% | [11] 15.9% | [12] 30.5% | [13] 40.2% | [14] 78.3% | [15] 28.9% | [16] 23.9% | [19] 51.2%
active: [4] -9.99% | [5] 7.32% | [9] -13.1% | [17] -10.4% | [18] -5.44% | [20] 4.19%

C#C[C@@]1(O)[C@@H](CO)O[C@@H](n2cc(Br)c3c(Cl)ccnc32)[C@@H]1O
active: [6] -60.5% | [11] -41.3% | [14] -26.6% | [15] -15.9%
inactive: [1] 31.9% | [2] 47.2% | [3] 11.7% | [4] 36.4% | [5] 45% | [7] 32% | [8] 46.2% | [9] 33.5% | [10] 17.2% | [12] 14.3% | [13] 62.1% | [16] 61.7% | [17] 26.6% | [18] 17.8% | [19] 91.3% | [20] 62.4%

CC1(C)Cc2c(Br)c(Br)c(Br)c(OCC(O)CN3CCN(c4ccccn4)CC3)c2O1 (stereo not given)
active: [6] -5.32%
inactive: [1] 80.9% | [2] 91.7% | [3] 57.6% | [4] 102% | [5] 88% | [7] 60.9% | [8] 80.4% | [9] 31.3% | [10] 114% | [11] 106% | [12] 36.4% | [13] 88.2% | [14] 57.4% | [15] 99.7% | [16] 79.1% | [17] 81.5% | [18] 95.1% | [19] 105% | [20] 99.2%

CCCC(=O)Oc1ccc(/C(=C(\C)c2ccc(OC)cc2)c2ccc(OCCN3CCCCC3)cc2)cc1
inactive: [1] 79.3% | [2] 83.5% | [3] 89.7% | [4] 86.1% | [5] 87.1% | [6] 69% | [7] 78.9% | [8] 76.8% | [9] 67.1% | [10] 67.6% | [11] 87.1% | [12] 21.9% | [13] 61.9% | [14] 109% | [15] 66.2% | [16] 83.1% | [17] 61.5% | [18] 65.5% | [19] 68.5% | [20] 33.8%

Nc1ccc(S(=O)(=O)Nc2cc(I)cc(I)c2)cc1
inactive: [1] 93.6% | [2] 113% | [3] 94.8% | [4] 91.1% | [5] 109% | [6] 79.2% | [7] 90.1% | [8] 112% | [9] 95.5% | [10] 123% | [11] 124% | [12] 78.5% | [13] 118% | [14] 102% | [15] 97.2% | [16] 108% | [17] 113% | [18] 111% | [19] 99.7% | [20] 110%

CCC1S/C(=N\N=C(/C)c2cccs2)N(c2ccccc2)C1=O (stereo not given)
inactive: [1] 101% | [2] 136% | [3] 109% | [4] 65.4% | [5] 112% | [6] 85.1% | [7] 82.2% | [8] 89.5% | [9] 86.2% | [10] 114% | [11] 123% | [12] 110% | [13] 181% | [14] 97.7% | [15] 97.3% | [16] 89.3% | [17] 123% | [18] 124% | [19] 97.5% | [20] 141%
